Source: PubChem BioAssay AID1159580 (chemical genetic matrix, 2015)
“And” between values parts separate entries of the source, which are not always exact repeats. Identical values can stand only once. Among all 5,500 compounds or so, about 2,000 (36%) were called active. Roughly 18% stayed inconclusive and do not appear here. Rule as the data show it: active = normalized growth mostly below about 0.91 (no sharp cut-off); inconclusive = no clear call, values can overlap the other calls; inactive = mostly above about 0.92. This is one part of the list.

Test: chemical genetic growth profiling, strain panel (AID 1159580);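 also: tested at 20 µM; growth read once vehicle control cultures reached saturation at 30 °C; 1 = growth at the plate median or of vehicle wells; lower values mean less growth of the strain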
Details: S. cerevisiae deletion strains, growth OD

Measured: normalized growth

CCCCOc1ccc(CC(=O)NO)cc1
inactive: locus YAL021C, strain ccr4, active compounds read low 0.987 | locus YAL026C, strain drs2, active compounds read low 0.983 | locus YAL030W, strain snc1, active compounds read low 1 | locus YBL061C, strain skt5, active compounds read low 0.996 | locus YBR009C, strain hhf1, active compounds read low 0.953 | locus YBR021W, strain FUR4, active compounds read low 1.02 | locus YBR023C, strain chs3, active compounds read low 0.993 | locus YBR171W, strain sec66, active compounds read low 0.98 | locus YBR229C, strain ROT2, active compounds read low 1 | locus YBR231C, strain swc5, active compounds read low 0.988 | locus YBR279W, strain paf1, active compounds read low 1 | locus YCL011C, strain gbp2, active compounds read low 0.99 | locus YCL016C, strain dcc1, active compounds read low 0.967 | locus YCL029C, strain bik1, active compounds read low 1 | locus YCL061C, strain MRC1, active compounds read low 1.01 | locus YCL069W, strain vba3, active compounds read low 0.973 | locus YCR088W, strain abp1, active compounds read low 1 | locus YDL005C, strain med2, active compounds read low 0.994 | locus YDL035C, strain GPR1, active compounds read low 0.977 | locus YDL040C, strain nat1, active compounds read low 0.998 | locus YDL074C, strain BRE1, active compounds read low 0.964 | locus YDL101C, strain DUN1, active compounds read low 0.99 | locus YDL134C, strain PPH21, active compounds read low 0.965 | locus YDL185W, strain tfp1, active compounds read low 1 | locus YDL192W, strain arf1, active compounds read low 1.01 | locus YDR001C, strain nth1, active compounds read low 0.991 | locus YDR069C, strain doa4, active compounds read low 1 | locus YDR101C, strain arx1, active compounds read low 0.988 | locus YDR137W, strain rgp1, active compounds read low 0.857 | locus YDR150W, strain NUM1, active compounds read low 0.992 | locus YDR159W, strain sac3, active compounds read low 0.96 | locus YDR162C, strain NBP2, active compounds read low 0.99 | locus YDR195W, strain ref2 0.94 | locus YDR297W, strain sur2, active compounds read low 0.992 | locus YDR318W, strain mcm21, active compounds read low 1.01 | locus YDR334W, strain swr1, active compounds read low 1.02 | locus YDR335W, strain msn5, active compounds read low 1.01 | locus YDR388W, active compounds read low 1 | locus YDR392W, strain spt3, active compounds read low 0.935 | locus YDR502C, strain sam2, active compounds read low 0.997 | locus YEL003W, strain gim4, active compounds read low 0.97 | locus YEL037C, strain rad23, active compounds read low 0.993 | locus YEL061C, strain CIN8 (second series), active compounds read low 0.994 | locus YEL061C, strain CIN8, active compounds read low 0.996 | locus YER015W, strain faa2, active compounds read low 1 | locus YER016W, strain bim1, active compounds read low 0.997 | locus YER110C, active compounds read low 1.02 | locus YER111C, strain swi4, active compounds read low 0.996 | locus YER155C, strain BEM2 (second series), active compounds read low 0.939 | locus YER155C, strain BEM2, active compounds read low 0.994 | locus YER167W, strain BCK2, active compounds read low 0.989 | locus YFR010W, strain ubp6, active compounds read low 0.999 | locus YGL078C, strain dbp3, active compounds read low 1 | locus YGL086W, strain mad1, active compounds read low 1 | locus YGL167C, strain pmr1, active compounds read low 1.01 | locus YGL173C, strain kem1, active compounds read low 1.02 | locus YGL227W, strain vid30, active compounds read low 0.993 | locus YGL240W, strain doc1, active compounds read low 0.997 | locus YGL248W, strain PDE1, active compounds read low 0.965 | locus YGL253W, strain hxk2, active compounds read low 0.975 | locus YGR078C, strain PAC10, active compounds read low 0.957 | locus YGR135W, strain pre9, active compounds read low 1 | locus YGR229C, strain SMI1, active compounds read low 0.916 | locus YGR252W, strain gcn5, active compounds read low 0.878 | locus YHR013C, strain ard1, active compounds read low 0.978 | locus YHR027C, strain rpn1, active compounds read low 1.01 | locus YHR030C, strain SLT2, active compounds read low 0.994 and 1.05 | locus YHR079C, strain IRE1 (second series), active compounds read low 1.01 | locus YHR079C, strain IRE1, active compounds read low 1 | locus YHR094C, strain hxt1, active compounds read low 1 | locus YHR129C, strain ARP1, active compounds read low 0.994 | locus YHR142W, strain chs7, active compounds read low 0.961 | locus YHR200W, strain rpn10, active compounds read low 1.01 | locus YIL066C, strain RNR3, active compounds read low 0.915 | locus YIL073C, strain SPO22, active compounds read low 0.974 | locus YIL125W, strain kgd1, active compounds read low 0.997 | locus YIR030C, strain dcg1, active compounds read low 1 | locus YJL092W, strain hpr5, active compounds read low 0.997 | locus YJL095W, strain BCK1 (second series), active compounds read low 1 | locus YJL095W, strain BCK1, active compounds read low 0.959 and 1.01 | locus YJL115W, strain asf1, active compounds read low 1 | locus YJL129C, strain trk1, active compounds read low 0.966 | locus YJL134W, strain LCB3, active compounds read low 0.996 | locus YJL154C, strain vps35, active compounds read low 0.997 | locus YJL164C, strain tpk1, active compounds read low 0.985 | locus YJL166W, strain qcr8, active compounds read low 0.922 | locus YJL168C, strain set2, active compounds read low 1 | locus YJL187C, strain SWE1 (second series), active compounds read low 0.991
